Growth data for three molecules are collected here from PubChem BioAssay (NCI).

Compounds without any hit were thinned out: in the full panel of roughly 83,000, 20% have a hit.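 Results are percent growth after 48 hours of single-concentration exposure. 100 means growth as in untreated cells, lower positive values show inhibition; negative values down to -100 show cell death.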 Unmarked numbers belong to inactive results. Activity calls are given as the source filed them. Rule for the calls: active = growth percent below 10; inactive = the rest.

Some test systems named below: NCI-H23 lung; NCI-H226 lung; NCI-H322M lung; HOP-62 NSCLC; NCI-H460 lung; 786-0 renal; MDA-MB-231 breast; SF-268 CNS; SF-539 CNS; M14 melanoma; U251 CNS; PC-3 prostate; UACC-62 melanoma; SK-MEL-28 melanoma; UO-31 renal; OVCAR-3 ovarian; SW-620 colon; MCF7 breast; HCT-116 colon; KM12 colon.
Holding throughout (assay): NCI-60 one-dose screen, 48 h (100 = growth as untreated, 0 = no growth, -100 = all killed)
Common to all, as to settings: 10 µM unless noted

Turning to `CCC1([N+](=O)[O-])COP(=O)(NCc2cccnc2)OC1` (stereo not given), the growth with NCI-H23 lung was 115%; in the assay on NCI-H226 lung, 99.9%; in the assay on NCI-H322M lung, 111%; with HOP-62 NSCLC, 103%; in the assay on NCI-H460 lung, 104%; with 786-0 renal, 96.4%. In addition, the growth in the assay with MDA-MB-231 breast was 111%; in the assay on SF-268 CNS, 106%; in the assay on SF-539 CNS it was 106%; in the assay with M14 melanoma it was 109%; with U251 CNS, 107%; in the assay with PC-3 prostate, 106%. In addition, the growth with UACC-62 melanoma is 105%; in the assay on SK-MEL-28 melanoma, 113%; in the assay with UO-31 renal, 91.1%; in the assay with OVCAR-3 ovarian, 113%; in the assay on SW-620 colon it was 105%; in the assay with MCF7 breast, 115%. Further, the growth in the assay on HCT-116 colon and in the assay with KM12 colon was 103% throughout.
Turning to `C[C@]12CC[C@H](OC3OC(O)C(O)C(O)C3O)C=C1CCC1C2CC[C@]2(C)[C@@H](c3ccc(=O)oc3)CC[C@]12O` (stereo not given in full), the growth in the assay with NCI-H23 lung is -68.9% (active); in the assay on NCI-H226 lung, -70.6% (active); in the assay with NCI-H322M lung, -71.8% (active); with HOP-62 NSCLC, -97.8% (active); with NCI-H460 lung it was -80.1% (active); in the assay on 786-0 renal, -84.4% (active). The growth in the assay with MDA-MB-231 breast was -72.1% (active); in the assay with SF-268 CNS, -99.4% (active); in the assay on SF-539 CNS, -83.1% (active); with M14 melanoma, -81% (active); in the assay on U251 CNS it was 104%; in the assay on PC-3 prostate, -12.2% (active). The growth was -84.3% (active) in the assay with UACC-62 melanoma; -82.9% (active) in the assay with SK-MEL-28 melanoma; -92.3% (active) in the assay on UO-31 renal; -99.2% (active) with OVCAR-3 ovarian; -90.5% (active) in the assay with SW-620 colon; -64.3% (active) in the assay on MCF7 breast. The growth with HCT-116 colon is -95.3% (active); with KM12 colon, -93.8% (active).
As for `O=C(NCCNC(=O)c1ccc([As](O)O)cc1)c1ccc([As](O)O)cc1`, the growth was 93% in the assay on NCI-H23 lung; 109% in the assay on NCI-H226 lung; 102% in the assay on NCI-H322M lung; 105% in the assay on HOP-62 NSCLC; 99.7% in the assay on NCI-H460 lung; 114% in the assay with 786-0 renal. Further, the growth with MDA-MB-231 breast is 106%; in the assay on SF-268 CNS it was 103%; with SF-539 CNS, 102%; with M14 melanoma it was 99.1%; in the assay with U251 CNS, 103%; with PC-3 prostate, 94.6%. In addition, the growth in the assay with UACC-62 melanoma was 99.7%; in the assay with SK-MEL-28 melanoma, 111%; with UO-31 renal, 96.8%; in the assay on OVCAR-3 ovarian, 104%; in the assay with SW-620 colon, 94.7%; in the assay on MCF7 breast, 99.7%. For the same molecule, the growth was 101% in the assay on HCT-116 colon and 99.8% in the assay with KM12 colon.
